Assay outcomes from PubChem.
CBFb RUNX1 block: CBF-beta/RUNX1 interaction disruption; Q01196+Q13951; AlphaScreen CBFb-His/RUNX1-biotin binding, biochemical; Potency, µM (doses to about 59.8 µM), without a hit: at the top dose activity, negative = inhibition, hits mostly inhibitors; 230,000 tested, under 10 active; AID 1477; further: % of control where 0% means no effect
Target sequence (Q01196 whole entry, looked up): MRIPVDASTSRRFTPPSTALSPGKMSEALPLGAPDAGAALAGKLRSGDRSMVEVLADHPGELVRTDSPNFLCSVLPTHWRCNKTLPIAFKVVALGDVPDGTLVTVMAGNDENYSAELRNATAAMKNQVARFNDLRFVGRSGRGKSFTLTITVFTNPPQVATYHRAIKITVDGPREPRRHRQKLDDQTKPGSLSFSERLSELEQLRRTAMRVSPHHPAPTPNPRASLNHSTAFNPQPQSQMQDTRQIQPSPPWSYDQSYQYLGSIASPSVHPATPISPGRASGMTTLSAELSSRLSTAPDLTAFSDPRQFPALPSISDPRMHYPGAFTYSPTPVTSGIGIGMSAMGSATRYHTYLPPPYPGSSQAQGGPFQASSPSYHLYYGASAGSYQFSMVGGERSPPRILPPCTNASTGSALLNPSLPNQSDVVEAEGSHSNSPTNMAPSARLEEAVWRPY
Target sequence (Q13951 whole entry, looked up): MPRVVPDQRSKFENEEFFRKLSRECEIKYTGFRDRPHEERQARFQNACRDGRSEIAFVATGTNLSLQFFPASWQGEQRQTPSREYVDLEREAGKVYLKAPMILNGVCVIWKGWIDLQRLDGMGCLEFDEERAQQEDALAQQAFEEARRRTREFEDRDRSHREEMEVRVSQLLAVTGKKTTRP
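Proteins preincubated together for 20 min at RT before compound addition; 15 min later, nickel and streptavidin beads were added and left 90 min prior to AlphaScreen measurement.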
NPSR antag: blocks cAMP signaling of the human neuropeptide S receptor. CHO-NPSR cells, cAMP TR-FRET, antagonist mode. Potency, µM (top dose mostly 38.3 µM), inactives show at the top dose activity change, negative = inhibition, hits mostly inhibitors. hit rate 1% among 220,000. AID 1461; further: potency means the concentration at half of the fitted maximal effect; on the % scale 0 is the no-effect control and ±100 the full control effect; nearly all actives have a fitted effect of over 50% in size
MBNL1 CUG block: blocks human MBNL1 binding to CUG repeat RNA; Q9NR56; TR-FRET MBNL1-His/biotin-(CUG)12 binding, 665/545 ratio; Potency, µM (highest dose often 57.5 µM), for inactives: at the top dose activity change, negative = inhibition, usual class: inhibitors; hit rate 0.036% among 280,000; AID 2675; active means well fitted inhibition curve with a large enough effect in the signal ratio, with a control signal flat, not every such curve was filed as active; inconclusive means small, poorly fitted or top-dose-only effect, or effect the other way, or a change in a side signal; inactive means no such curve, though single readings can be large or run the other way; the % refers to the signal ratio; further: potency means the concentration at half of the fitted maximal effect; on the % scale 0 is the no-effect control and ±100 the full control effect
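Ratiometric TR-FRET (665 over 545 nm, excitation 340 nm) tracks disruption of MBNL1-His/biotin-(CUG)12 complex after 60 min at room temperature, with compounds at 92 nM to 58 uM final.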
LMNA splice mod: modulators of lamin A splicing; HeLa LMNA splicing GFP/RFP minigene ratio, 48 h; Potency, µM (top dose mostly 46.1 µM), for the others: at the highest dose ratio change, negative = inhibition, most hits filed as inhibitors; hit rate 0.01% among 200,000; AID 1487; active means well fitted inhibition curve with a large enough effect in the signal ratio, with a control signal flat, not every such curve was filed as active; inconclusive means small, poorly fitted or top-dose-only effect, or effect the other way, or a change in a side signal; the % refers to the signal ratio; further: potency means the concentration at half of the fitted maximal effect; on the % scale 0 is the no-effect control and ±100 the full control effect
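S3 HeLa stable clones carrying a lamin A-EGFP splicing minigene plus DsRed2 were seeded at 600 cells/well in Opti-MEM with 2% FBS, pin-dosed and incubated 48 h at 37°C. Acumen cytometry (488 nm) gave the GFP/RFP total-intensity ratio.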
HTT cytoprotect: Huntington cell model cytoprotection by ATP luminescence; Potency, µM (doses to about 56.4 µM), inactives show cytoprotection (ATP increase), actives largely listed as activators; AID 1471; PC12 HTT-Q103 induced, cytoprotection, ATP luminescence, 40 h; hit rate 0.14% among 230,000; further: potency means the concentration at half of the fitted maximal effect; % of control where 0% means no effect; nearly all actives have a fitted effect of over 45% in size
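Quantitative HTS on tebufenozide-induced (100 nM) PC12 cells expressing HTTQ103 exon 1–GFP; compounds tested as a concentration series; survival measured via cellular ATP.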
HttQ103 aggreg: mutant huntingtin aggregation inhibition. PC12 HttQ103-GFP aggregates, Acumen cytometry, 40 h. Potency, µM (series often up to 46.1 µM), for the others: at the highest dose activity change, negative = inhibition, most hits filed as inhibitors. hit rate 1.1% among 220,000. AID 1688; further: potency means the concentration at half of the fitted maximal effect; on the % scale 0 is the no-effect control and ±100 the full control effect; nearly all actives have a fitted effect of over 60% in size
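Huntingtin Q103 exon 1–GFP aggregates in induced PC12 cells (100 nM tebufenozide) were quantified by cytometry from lysates, with compounds dosed in titration.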
Starred values were filed as active, the others as inactive; ? = inconclusive; nt = no result given; ! = a repeat was not active; [ ] = dose if it differs, or a comment. Most compounds without a hit are left out; they make up all but 1.1% or so of the library. Unless noted, the call rests on the fitted dose curve; in most records, active means well fitted curve in the direction sought with a large enough effect; inconclusive means small, poorly fitted or top-dose-only effect, or another doubt; inactive means no such curve, though single readings can be large; an effect the other way counts as inactive or inconclusive.

SMILES | CBFb RUNX1 block | NPSR antag | MBNL1 CUG block | LMNA splice mod | HTT cytoprotect | HttQ103 aggreg
Cc1cc(I)ccc1Nc1c(C(=O)NOCC2CC2)cc(F)c(F)c1F | 20% | nt | nt | nt | nt | nt
O=C(O)c1[nH]c2c([N+](=O)[O-])cc([N+](=O)[O-])cc2c1C(=O)O | nt | nt | nt | nt | -12%[10 µM] | nt
N#CC(c1cccc(Cl)c1)c1ccc2c(C(F)(F)F)cc(C(F)(F)F)nc2n1 (configuration not stated) | -16% | 10µM* | ? | ? | -98% | 0.89µM*
CCCc1c(C)nc2ccccc2c1SCCC#N | -11% | 2% | -4% | ? | -41%[10 µM] | 3.2µM*
O=C1CCSc2ccc(Cl)cc2N1Cc1cccc(Cl)c1 | ? | ? | 0% | -11% | -5%[10 µM] | 22µM*
Cc1cc(C(=O)N/N=C/c2cc(Br)ccc2OC(=O)c2ccccc2)n[nH]1 | 1% | -10%[46.1 µM] | 11% | ? | -36%[10 µM] | 2µM*
CCn1c(Cl)c(C=O)s/c1=N\S(=O)(=O)c1ccccc1 | -5% | 10µM* | ? | nt | -97%[10 µM] | 1.4µM*
N#Cc1c(-c2ccccc2)cc(C2CC2)nc1SCC(=O)c1cccs1 | 16% | ? | 0% | 15% | -17% | 24%
CC(=O)Nc1ccc(S(=O)(=O)N2CCN(c3cc4c(cc3[N+](=O)[O-])n(C)c(=O)n4C)CC2)cc1 | -1% | -20%[46.1 µM] | ? | -26% | -17% | -23%
C[C@@H]1C[C@](C)(C(=O)c2ccc3c(c2)OCO3)C=C1c1ccc2c(c1)OCO2 | 11% | nt | nt | nt | -11% | nt
COc1ccc(Br)cc1-c1noc(-c2ccccc2F)n1 | 6% | -7%[46.1 µM] | 1% | 6% | -25% | 4µM*
O=P(O)(O)O[C@@H]1O[C@H](CO)[C@@H](O)[C@H](O)[C@@H]1O | nt | nt | nt | nt | -6%[10 µM] | nt
COc1ccc(-c2n(CC(=O)OC3CC(C)CCC3C(C)C)c3ccccc3[n+]2C)cc1 (configuration not stated) | 4% | 15% | -1% | nt | 9%[10 µM] | 1%[9.22 µM]
CC1NC(=O)NC1CCCCCC(=O)NCCc1ccccc1 (configuration not stated) | ? | -8%[46.1 µM] | 0.45µM* | -7% | 0% | 6%
Cn1nc(C(F)(F)F)c(C#N)c1N1CCN(c2ccc(F)cc2)CC1 | 3% | -11%[46.1 µM] | -4% | ? | 28% | 11µM*
CCN(CC)c1ccc(/C=N/N2CCN(Cc3ccccc3Cl)CC2)c(O)c1 | 0% | 31% | 1% | nt | -2%[10 µM] | -7%[9.22 µM]
CC(/C=N\N1CCN(c2ccc(Cl)cc2)CC1)=C\c1ccccc1 | 8% | 4%[46.1 µM] | -6% | 2% | 3.2µM* | 14%
C/C(=C(/CCOC(=O)C(C)C)SS/C(CCOC(=O)C(C)C)=C(\C)N(C=O)Cc1cnc(C)nc1N)N(C=O)Cc1cnc(C)nc1N | nt | nt | nt | nt | -2% | 11%
CC1=CSC2=NS(=O)(=O)CCN12 | 10% | 11% | -8% | nt | 1%[10 µM] | 12%[9.22 µM]
O=c1[nH][nH]cc1C=Nc1ccc(Cl)cc1Cl | 24% | 11% | 0% | ? | -3% | -23%
COC(=O)[C@H](Cc1ccccc1)NC(=O)O[C@@H]1C(=O)c2ccc(OC)cc2O[C@H]1c1cccc(C(F)(F)F)c1 | 1% | nt | nt | nt | -15% | nt
CN1/C(=C\C(=O)C[n+]2ccc(C(=O)c3ccccc3)cc2)C(C)(C)c2ccccc21 | 4% | 7% | ? | nt | -18%[10 µM] | 13µM*
Cn1c(SCC(=O)Nc2ccc3c(c2)OCCO3)nnc1-c1ccccn1 | -5% | -3%[46.1 µM] | -9% | -4% | -2% | -18%
CC(=O)N1c2ccc(S(=O)(=O)Nc3ccc(Cl)cc3C)cc2CC1C (configuration not stated) | nt | nt | nt | 11%[46 µM] | nt | nt
Cn1cc(C=C2C(=O)CC(C)(C)CC2=O)c2ccccc21 | 3% | 13% | -4% | -8% | nt | 0.025µM*
SMILES | CBFb RUNX1 block | NPSR antag | MBNL1 CUG block | LMNA splice mod | HTT cytoprotect | HttQ103 aggreg
CC(C)(C)c1nnc(N/N=C/c2cc(Br)ccc2O)n(N)c1=O | nt | ? | 11% | ? | -24%[10 µM] | 13µM*
Oc1ccc(/C=N/Nc2cc(N3CCCC3)nc(N3CCCC3)n2)cc1 | -1% | -24%[46.1 µM] | 13% | -12% | -6% | 19%
c1ccc(N2CCN(c3ncnc4sc5c(c34)CCC5)CC2)cc1 | -12% | ? | 12% | ? | -14% | 11µM*
C=CCOn1c(C)c(C(C)=O)c2c3nonc3ccc21 | -2% | -12%[46.1 µM] | ? | -10% | 8%[1.9 µM] | 11µM*
N#CCCn1c(=O)c(-c2ccc(Cl)cc2)nc2cnc(Oc3cccc(Cl)c3)nc21 | nt | nt | nt | nt | -30% | nt
COc1ccc(OC)c(NC(=O)C2CCN(c3cc(-c4ccccc4)nc4ncnn34)CC2)c1 | -1% | -16%[46.1 µM] | 13% | 15% | -65% | 11%
Cc1ccc(NC(=S)NCCc2c[nH]c3ccccc23)cc1 | -9% | -15%[46.1 µM] | -1% | 0%[0.0737 µM] | -5% | 0%
COc1cc(OC)c(OC)cc1CNc1sc2c(c1C(=O)Nc1ccccc1OC)CCC2 | nt | nt | nt | 8%[46 µM] | nt | nt
NNc1ccc2c(C(F)(F)F)cc(C(F)(F)F)nc2n1 | -2% | -1% | ? | nt | nt | 20%
CCOC(=O)c1oc2ccc(S(=O)(=O)n3nc(-c4ccc(OC)cc4)cc3N)cc2c1C | -3% | 6% | ? | ? | 16% | 3%
CSc1ccc(Cl)c(C(=O)NCC(C)C)c1 | 7% | -4%[46.1 µM] | -7% | -12% | -17%[0.074 µM] | 2µM*
COc1ccccc1N1CCN(C(=O)c2ccc(-c3ccccc3)cc2)CC1 | nt | nt | -14% | nt | nt | nt
Cc1ccc(Cl)cc1N1CCN(Cc2cc3c(cc2O)CCC3)CC1 | -5% | 10µM* | -4% | 8% | -25% | -15%
O=C(N/N=C/c1ccccc1OC(=O)c1ccc2c(c1)OCO2)c1ccccc1 | 0% | -12% | -9% | ? | -73%[10 µM] | 5µM*
O=C(NNC(=O)c1ccc2ccccc2c1O)c1ccccc1Cl | 6% | -7%[46.1 µM] | 2% | ? | 11%[10 µM] | 32µM*
CCc1nnc(NC(=O)c2cccc(C(=O)Nc3nnc(CC)s3)n2)s1 | 5% | ? | -7% | ? | -79%[0.074 µM] | 0.89µM*
Cn1c(=O)c2c(nc(NCc3ccco3)n2CCc2ccccc2)n(C)c1=O | -6% | -8%[46.1 µM] | -2% | ? | -21% | 13µM*
CCN(CC)S(=O)(=O)c1ccc2c3c(cccc13)C(=O)N2 | 16% | -4%[46.1 µM] | ? | -10% | -5% | 1.6µM*
Nc1ccc(C(=O)NCC(=O)O)cc1 | ? | nt | nt | -1% | 3.2µM*! | -10%[20.6 µM]
Cc1ccc(C2c3cccn3CCN2S(=O)(=O)c2ccc([N+](=O)[O-])cc2)cc1 (configuration not stated) | nt | nt | nt | -11%[46 µM] | nt | nt
CCOC(=O)c1ccc(NC2=CC(=O)C(=O)c3ccccc32)cc1 | -20% | -5%[46.1 µM] | -12% | 17% | -82% | ?
